AC50 and outcome data for five compounds are collected here from PubChem BioAssay (EPA / NIEHS).

What is called AC50 is the concentration giving half of the maximal activity seen.

Results filed as inconclusive are left out. The source made the active and inactive calls. How the source made its calls, unless noted: active means hit-call score of the fitted dose curve at least 0.9, where 1 is the maximum; inactive means score below 0.9.

Test [1] is described as follows: CCTE_Simmons_MITO_max_resp_rate: CCTE's HepG2 Seahorse XF Respirometric Screening Assay at Maximal Respiratory State [uncoupled], Simmons Lab (AID 2284002). As to conditions: actives raise or lower the signal. In a few lines:
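HepG2 oxygen consumption measured on Seahorse XF after FCCP uncoupling, following test compound injection; 7 concentrations from 125 nM to 100 uM final. Readings every 6 min over 72 min, three biological replicates; bidirectional fit versus DMSO.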

Test [2] is described as follows: CCTE_Simmons_MITO_inhib_resp_rate: CCTE's HepG2 Seahorse XF Respirometric Screening Assay at Inhibited Respiratory State [full ETC block], Simmons Lab (AID 2284006). As to conditions: actives raise or lower the signal. In a few lines: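 Compound injected onto HepG2 cells (125 nM–100 uM final, 7 points); FCCP then rotenone/antimycin A added. Oxygen consumption read every 6 min (3 min mix, 3 min measure) for 72 min. Inhibited-state OCR fitted against DMSO.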

Test [3] is described as follows: CCTE_Simmons_MITO_viability: CellTiter-Glo Viability Assessment for CCTE's HepG2 Seahorse XF Respirometric Screening Assay [post-hoc], Simmons Lab (AID 2284007; active means hit-call score of the fitted dose curve at least 0.9, where 1 is the maximum). An outline of the steps: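 After the Seahorse oxygen-consumption sequence (basal, FCCP, rotenone/antimycin A; 72 min total), HepG2 viability was scored as ATP content by bioluminescence. Chemicals ran at seven concentrations up to 100 uM final for 90 min.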
In general terms: ATP-based viability assays read luminescence as a measure of living cells.

The nature of test [4]: CCTE_Shafer_MEA_acute_spike_number: CCTE's Neural Acute Assay for Total Number of Spikes, Shafer Lab (AID 2284008).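 On AC50: curve fitted for decrease in spike count so AC50 reflects inhibitors.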 An outline of the steps:
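Rat primary cortical neurons on 48-well MEA plates, DIV 13 or 15, at 37 C. 40 min baseline then 40 min with compound (0.03-40 uM); spikes detected at 8x rms noise, expressed as percent change from baseline.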

Test [5] in a line: CCTE_Shafer_MEA_acute_firing_rate_mean: CCTE's Neural Acute Assay for Mean Firing Rate, Shafer Lab (AID 2284009).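 Further: analyzed for loss of signal so actives lower firing rate relative to DMSO.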 In a few lines: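 Percent change in well-mean firing rate was derived from extracellular spikes detected at 8x rms noise (300-5000 Hz band-pass) before and after a 40-min compound exposure. Cultures were primary rat cortical neurons, tested at 0.03-40 uM.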
Test [6] can be described thus: CCTE_Harrill_HTTr_Viability_MCF7: CCTE's 6-hour Cell Viability Assessment for the High-Throughput Transcriptomics (HTTr) Platform, in MCF-7 cells cultured in DMEM + 10% fetal bovine serum, Harrill Lab (AID 2284010). In a few lines: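 Cells were dosed with chemicals in an eight-point dilution series, imaged 6 hours later for propidium iodide uptake, and the endpoint was analyzed by bidirectional fitting against DMSO as negative control.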

Test [7] is described as follows: CCTE_Harrill_HTTr_Apoptosis_MCF7: CCTE's 6-hour Apoptosis Assessment for the High-Throughput Transcriptomics (HTTr) Platform, in MCF-7 cells cultured in DMEM + 10% fetal bovine serum, Harrill Lab (AID 2284011). An outline of the steps: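 MCF-7 cells in DMEM + 10% FBS exposed 6 h to chemicals over an eight-point dilution series. Caspase-3/7 activation imaged by high-content CellEvent Green staining; fitted bidirectionally versus DMSO.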

Test [8] in a line: CCTE_Harrill_HTTr_CellCount_MCF7: CCTE's Cell Proliferation Assessment for the High-Throughput Transcriptomics (HTTr) Platform, Harrill Lab (AID 2284012; active means hit-call score of the fitted dose curve at least 0.9, where 1 is the maximum;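 further: cells exposed to compound for six hours; intended direction is loss of nuclei count meaning fewer cells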). In a few lines: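 Chemicals in eight-point dilution series are added to MCF-7 cells for six hours, nuclei are stained with Hoechst and imaged, and per-well nuclei counts are fitted in both directions relative to DMSO controls.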

A short description of test [9]: CCTE_Shafer_MEA_acute_burst_number: CCTE's Neural Acute Assay for Single-Electrode Bursts, Shafer Lab (AID 2284013). An outline of the steps:
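Spontaneous network activity of primary rat cortical neurons was recorded extracellularly on microelectrode arrays at 37 C, with 40-min periods before and during exposure to 0.03-40 uM compound on DIV 13 or 15.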

A short description of test [10]: CCTE_Shafer_MEA_acute_burst_duration_mean: CCTE's Neural Acute Assay for Mean Burst Duration, Shafer Lab (AID 2284014).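 Further: hits are decreases in mean burst duration relative to DMSO controls.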 An outline of the steps: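 Read-out is the per-well percent change in mean burst duration (first to last spike within a single-electrode burst) between 40-min recordings before and after compound. Cultures were primary rat cortical neurons on MEAs, dosed at 0.03-40 uM on DIV 13 or 15.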

A short description of test [11]: CCTE_Shafer_MEA_acute_per_burst_spike_number_mean: CCTE's Neural Acute Assay for Average Number of Spikes Per Burst, Shafer Lab (AID 2284015).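 Further: hits are decreases in mean spikes per burst versus baseline.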 An outline of the steps:
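Rat primary cortical neurons on 48-well MEAs (DIV 13 or 15) were treated with 0.03-40 uM compound at 37 C. Mean spikes per burst over 40 min were recorded before and after exposure and expressed as percent change from baseline, relative to DMSO.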

A short description of test [12]: CCTE_Shafer_MEA_acute_interburst_interval_mean: CCTE's Neural Acute Assay for Mean Interburst Interval, Shafer Lab (AID 2284016).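 Further: percent change of mean interburst interval versus each well's own pre-dose baseline; curves fitted for decrease in interburst interval relative to DMSO.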 In a few lines:
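Rat primary cortical neurons on 48-well MEAs at DIV 13 or 15 were exposed acutely to 0.03-40 uM. Spikes detected at 8x rms noise, 37 C. Mean interburst interval from 40 min recordings expressed as percent change from 40 min pre-treatment baseline.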

Test [13] in a line: CCTE_Shafer_MEA_acute_burst_percentage_mean: CCTE's Neural Acute Assay for Percentage of Spikes in a Burst, Shafer Lab (AID 2284017).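 On AC50: curve fitted for loss of signal so potency reflects decreased burst percentage.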 An outline of the steps: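 Primary rat cortical neurons on 48-well MEA plates, treated on DIV 13 or 15 at 0.03-40 uM. Spikes detected at 8x rms noise at 37C; percent change from 40-min baseline to 40-min post-dose recording, fitted versus DMSO.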

Test [14] is described as follows: CCTE_Shafer_MEA_acute_burst_percentage_std: CCTE's Neural Acute Assay for Standard Deviation of Burst Percentage, Shafer Lab (AID 2284018).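 Further: fitted in the negative direction so actives lower burst percentage SD.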 An outline of the steps:
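Value is percent change from baseline in the across-electrode SD of spikes-in-bursts percentage, wells with >/= 10 active electrodes. Acute 40-min exposure to 0.03-40 uM on DIV 13 or 15 rat cortical cultures, recorded at 37 C after 40-min baseline.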

Test [15] can be described thus: CCTE_Shafer_MEA_acute_per_network_burst_spike_number_mean: CCTE's Neural Acute Assay for Average Number of Spikes in a Network Burst, Shafer Lab (AID 2284019).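 On AC50: curve fitted for loss of signal so actives reduce spikes per network burst.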 An outline of the steps:
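Read-out is mean spike count per network burst, taken as percent change between a 40-min pre-exposure and a 40-min post-exposure recording per well. Rat primary cortical neurons on MEAs at 37 C, DIV 13 or 15; compounds at 0.03-40 uM.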

A short description of test [16]: CCTE_Shafer_MEA_acute_per_network_burst_spike_number_std: CCTE's Neural Acute Assay for Standard Deviation of Number of Spikes in a Network Burst, Shafer Lab (AID 2284020).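 Further: fitted for decrease in spike-number SD versus DMSO so actives lower it.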 In a few lines:
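Spontaneous network activity of primary rat cortical neurons is recorded extracellularly before and after a 40-min compound exposure (0.03-40 uM) at 37 C. The endpoint is the well's percent change in burst spike-number SD.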

The nature of test [17]: CCTE_Shafer_MEA_acute_per_network_burst_electrodes_number_mean: CCTE's Neural Acute Assay for Mean Number of Electrodes in a Network Burst, Shafer Lab (AID 2284021).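 Further: curves fitted for decreases only so hits reduce electrodes per burst.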 In a few lines: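 Rat primary cortical neurons on 48-well MEAs, DIV 13 or 15, were treated at 0.03-40 uM. Spikes were detected at 8x rms noise and recorded at 37 C. The mean electrodes per network burst in a 40 min exposure recording was expressed as percent change from a 40 min baseline.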

Test [18] in a line: CCTE_Shafer_MEA_acute_network_burst_percentage: CCTE's Neural Acute Assay for Percentage of Network Bursts, Shafer Lab (AID 2284022).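 Further: curves fitted for loss so actives lower network burst percentage.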 An outline of the steps: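 Rat primary cortical neuron networks on 48-well MEA plates, DIV 13 or 15, treated acutely with compound (0.03-40 uM, at least three wells). Percent of spikes within network bursts compared between 40-min recordings before and during exposure at 37 C, expressed as percent change.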

Test [19] is described as follows: CCTE_Shafer_MEA_acute_cross_correlation_area: CCTE's Neural Acute Assay for Area of Cross Correlation, Shafer Lab (AID 2284024).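 Further: curves fitted for loss of cross-correlation area so actives lower synchrony.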 An outline of the steps:
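Rat primary cortical neurons on 48-well MEA, DIV 13 or 15; compounds 0.03-40 uM. Baseline and post-exposure 40 min recordings at 37 C; percent change in area under pooled inter-electrode cross-correlation near zero lag, relative to DMSO.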

Test [20] can be described thus: CCTE_Shafer_MEA_acute_cross_correlation_HWHM: CCTE's Neural Acute Assay for Cross Correlation at Half Width at Half Maximum, Shafer Lab (AID 2284026).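 Further: hits are a decrease in cross-correlogram half width relative to DMSO.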 In a few lines: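 Rat primary cortical neurons on 48-well MEA plates; 40-min baseline and 40-min post-exposure recordings at 37 C on DIV 13 or 15, compounds 0.03-40 uM. Spikes detected at 8x rms noise; percent change in cross-correlogram HWHM per well vs baseline.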

In the case of `CC(C)(C)C(O)(CCc1ccc(Cl)cc1)Cn1cncn1` (stereo not drawn), the AC50 was 33.4 µM (active) in test [1]; 3.76 µM (active) in test [4]; 3.75 µM (active) in test [5]; 3.5 µM (active) in test [9]; 5.9 µM (active) in test [12]; 1.22 µM (active) in test [15]. Besides, in test [20], the AC50 is 20 µM (active). Besides, the compound was called inactive in test [2], in [3], in test [6], in test [7], in test [8] and in test [10]. Further, the result in test [11], in [13], in test [14], in test [16], in test [17] and in test [18] was inactive. The outcome in [19] was inactive.

As for `CCCCOC(=O)c1ccccc1C(=O)OCc1ccccc1`, the AC50 was 3.11 µM (active) in test [4]; 3.11 µM (active) in test [5]; 2.71 µM (active) in test [9]; 5 µM (active) in test [11]; 3.83 µM (active) in test [12]; 6.09 µM (active) in test [13]. The concentration at half-maximal activity (AC50) in test [14] is 5 µM (active); in test [15], 2.58 µM (active); in test [16], 5 µM (active); in [17] it was 5 µM (active); in test [18], 8.11 µM (active); in test [20] it was 6.42 µM (active). Moreover, the outcome in test [6], in test [7], in test [8], in [10] and in [19] was inactive.

In the case of `COc1cc(C=O)cc2c1[C@H](COC(N)=O)[C@]1(OC(C)=O)ON2C[C@H]2[C@@H]1N2C(C)=O`, the compound was called inactive in test [1], in test [2], in [6], in [7] and in test [8].

Take `Cc1cc(N=Nc2ccccc2C)ccc1N`: the AC50 was 36.4 µM (active) in test [1]; 20 µM (active) in test [11]; 26.6 µM (active) in test [13]; 28.9 µM (active) in test [14]; 30.1 µM (active) in test [20]. Also, the compound was called inactive in [2], in test [3], in test [4], in test [5], in test [6] and in test [7]. The outcome in test [9], in test [10], in test [12], in test [15], in test [16] and in test [17] was inactive. In addition, the compound was classed as inactive in test [18] and in test [19].

As to `Clc1ccc(C(c2ccc(Cl)cc2)C(Cl)Cl)cc1`, the AC50 in [4] is 2.95 µM (active); in test [5], 2.94 µM (active); in test [9] it was 2.56 µM (active); in test [13], 5.41 µM (active); in test [15] it was 2.37 µM (active); in [16], 6.77 µM (active). In addition, the AC50 was 2.69 µM (active) in test [17], 7.42 µM (active) in test [18] and 11.4 µM (active) in [20]. Moreover, the outcome in test [6], in [7], in test [8], in [10], in [11] and in test [12] was inactive. Besides, the result in test [14] and in test [19] was inactive.
